# Reference: PubChem BioAssay AID623868 (Vanderbilt High Throughput Screening Facility, 2012)
# Out of some 2,100 compounds screened, about 760 (36%) were called active. These entries were drawn from the full list. Values without a mark were called inactive.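 Rule for the calls: active = thallium-flux fluorescence traces judged by eye to show enhanced or reduced glutamate response, manual score 1 or -1, so both directions (some results past the limit were not filed as active); inactive = the rest, including fluorescent or raised-baseline compounds.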
# Assay: non-GIRK thallium flux modulation in mGlu8 cells, confirmation, counter-screen for GIRK activator project, cell-based, HEK-293 rmGlu8, no GIRK (AID 623868);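 note: extra codes mark interference with 3 for fluorescent and 4 for baseline rise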
# Details: thallium flux fluorescence, at 10 µM, actives lie on both sides, codes: 1 enhancer, -1 blocker, 0 none, thallium stimulus containing EC20 glutamate
row,SMILES,manual score
1,Cc1cc(C)nc(N2CCCC(C(=O)NCCc3ccc(F)cc3)C2)n1 (stereo unspecified),0
2,CCCCOC(=O)Nc1ccc(C(=O)OCCC)cc1,0
3,O=c1c2cccnc2[nH]c(=S)n1CCCN1CCN(c2ccc(F)cc2)CC1,1 (active)
4,CCOC(=O)c1ccccc1Nc1cn(C(C)=O)c2ccccc12,0
5,C/C(N)=C(/C#N)C(=O)CSc1nc2cc(Cl)ccc2c(=O)n1-c1ccc(C)cc1,1 (active)
6,O=C(CN1C(=O)c2cccc3cccc(c23)C1=O)N1CCN(c2ccccn2)CC1,3
7,Cc1ccccc1-c1nc(CS(=O)(=O)CC(=O)NCCCN2CCCC2)c(C)o1,0
8,Clc1ccc2c(c1)C(N1CCNCC1)Cc1ccccc1S2 (stereo unspecified),0
9,O=C(Nc1ccc(F)cc1)c1cccnc1N1CCOCC1,0
10,CC(/C=C\c1cccnc1)=C/C(=O)O,0
11,CC1CC(C)CN(Cc2nc(N)nc(Nc3ccc4ccccc4c3)n2)C1 (stereo unspecified),0
12,CN(C(=O)CSC1=Nc2ccccc2C2=NC(c3ccccc3)C(=O)N12)C1CCCCC1 (stereo unspecified),-1 (active)
13,COc1cccc(NC(=O)CSc2nnc(-c3ccoc3C)n2-c2ccccc2)c1,0
14,CC1=NN(C(N)=S)C(=O)C1N=Nc1ccccc1C (stereo unspecified),1 (active)
15,Cc1oncc1C(=S)Nc1ccccc1,0
16,Clc1ccccc1-c1nn2c(COc3ccccc3)nnc2s1,0
17,O=C(COc1ccc2ccccc2c1CN1CCOCC1)N1CCc2ccccc21,0
18,C#CC(CO)N(CCN(Cc1ccccc1)C(C#C)CO)Cc1ccccc1 (stereo unspecified),0
19,CCOC(=O)C(Cc1ccccc1)NC(=O)Cn1nnc(-c2ccccc2)n1 (stereo unspecified),0
20,O=S(=O)(Cc1ccccc1)N1CCc2ccccc21,3
21,COc1ccccc1OCC(O)Cn1c(=N)n(Cc2ccccc2)c2ccccc21 (stereo unspecified),0
22,O=C(C1CCN(S(=O)(=O)c2cccc3cccnc23)CC1)N1CC=C(c2ccccc2)CC1,-1 (active)

row,SMILES,manual score
1,CC(Oc1ccc2ccccc2c1)C(=O)NNC(=S)NC(=O)c1ccco1 (stereo unspecified),1 (active)
2,CSc1ccccc1NC(=O)Nc1ccc(Cl)cc1,0
3,O=C(C1CCC(Cn2c(=S)[nH]c3ccccc3c2=O)CC1)N1CCN(c2ccccc2)CC1 (stereo unspecified),0
4,CCOC(=O)C1=C(C)NC2=C(C(=O)C(C(=O)OCC)C(c3cccc(OC)c3)C2)C1c1ccccn1 (stereo unspecified),-0.5
5,CCc1cccc(NC(=O)CCSCCC(=O)Nc2cccc(CC)c2)c1,0
6,CCCOC(=O)c1ccc(-c2c(C)noc2-c2ccc(OC)cc2O)o1,-1 (active)
7,CCn1c(NC(=S)Nc2ccccc2)nc2ccccc21,1 (active)
8,O=c1c2cccnc2[nH]c(=S)n1Cc1ccccc1,1 (active)
9,Cc1ccc(-c2[nH]n3c(=O)c4c(nc3c2C)CCCC4)cc1,0
10,O=c1c2cc(F)ccc2[nH]c(=S)n1CCCN1CCOCC1,0
11,N#CC(C#N)=C1C=C2C=C(N3CCCCCC3)CCC2CC1 (stereo unspecified),3
12,O=C(NN=c1c(=O)c2ccccc2c1=O)c1ccccc1,1 (active)
13,COc1ccc(/C=C/C(=O)N2CCN(S(=O)(=O)/C=C/c3ccccc3)CC2)cc1OC,0
14,Cc1ccccc1NC(=O)C(=O)NC(C)CCc1ccccc1 (stereo unspecified),0
15,CN(C)S(=O)(=O)N(CC(=O)Nc1ccc2ccccc2c1)c1ccccc1,0
16,CN1CCN(c2ccccc2NS(=O)(=O)c2ccc3c(c2)CCN3C(=O)C2CCC2)CC1,0
17,S=c1[nH]nc(-c2cc3c(s2)-c2ccccc2CC3)o1,1 (active)
18,C=CCn1c(N)c(C(=O)OC(C)(C)C)c2nc3ccccc3nc21,-1 (active)
19,CN(C)C(=O)CSc1cccc2cccnc12,0
20,CCCn1c(C)cc(/C=C(\C#N)C(=O)OCC(=O)Nc2cccc(OC)c2)c1C,0
21,CCOc1ccc(Br)cc1/C(C)=N\NC1=NCCN1,0
22,CCOc1ccc(N2C(=O)c3ccccc3C2O)cc1 (stereo unspecified),0

row,SMILES,manual score
1,Cc1sc2ncnc(N(C)Cc3cccs3)c2c1C,-1 (active)
2,COC(=O)c1ccccc1NC(=S)NC(=O)COc1ccc(C)cc1,0
3,COc1ccc(/C=N/n2c(SC)nnc2-c2ccccc2)c(OC)c1OC,-1 (active)
4,CCCCN1C(=O)c2ccccc2C1C(=O)NC1CCCC1 (stereo unspecified),0
5,COc1ccc(/C=C/c2nc3sc4c(c3c(=O)o2)CCC4)cc1,3
6,CNC(=S)N/N=C1\C(=O)c2cccc3cccc1c23,1 (active)
7,CCCCOc1ccccc1C1C(C(=O)OC)=C(C)N(C)C(C)=C1C(=O)OC,0
8,CCn1c(SCc2ccc(Cl)cc2)nnc1-c1ccccc1,0
9,O=C(c1ccc(-c2ccccc2)cc1)N1CCN(c2ncccn2)CC1,0
10,CCOC(=O)C1=C(C)OC(N)=C(C#N)C1c1cncc(-c2ccc(F)cc2)c1 (stereo unspecified),0
11,CC(C)c1ccc2occ(-c3nn[nH]n3)c(=O)c2c1,0
12,CN(c1ccccc1)S(=O)(=O)c1ccc(NC(=S)NC(=O)c2ccccc2)cc1,0
13,CCOC(=O)C1=C(C)NC2=C(C(=O)C(C(=O)OCC)C(c3ccccc3OC)C2)C1c1ccccn1 (stereo unspecified),0
14,CC1CCC(n2c(=S)[nH]c3ccccc3c2=O)CC1 (stereo unspecified),1 (active)
15,Cc1ccccc1C(=O)NNC(=S)NC(=O)COc1ccccc1,1 (active)
16,COC(=O)[C@H](Cc1ccccc1)NC(=O)NCCC1=CCCCC1,0
17,Cc1cc(C)c(NC(=O)/C(=C/c2ccco2)c2ccccc2)c(C)c1,0
18,O=c1c2c(nc3c(-c4ccc(Cl)cc4)c[nH]n13)CCCC2,1 (active)
19,O=C(COc1c(Br)cc(Br)c2cccnc12)N1CCc2ccccc2C1,1 (active)
20,Nn1c(SC/C=C/c2ccccc2)nnc1-c1ccccn1,0
21,O=C(Nc1nnc(SCc2ccc(F)cc2)s1)C1CC(=O)N(c2ccc3c(c2)OCCO3)C1 (stereo unspecified),0
22,CC1(C)CC(=O)c2c(noc2-c2ccccc2)C1,0

row,SMILES,manual score
1,CN1CCN(CC(=O)N2c3ccccc3C(C)(c3ccc(Cl)cc3)CC2(C)C)CC1 (stereo unspecified),0
2,CCCCOc1ccc(C(=O)NNC(=S)NC(=O)CC)cc1,1 (active)
3,O=C(Cc1ccccc1)NC(=S)Nc1cccc(C(F)(F)F)c1,0
4,Cc1cc(C)c(NC(=O)c2ccc(S(=O)(=O)N(C)C)cc2)c(C)n1,0
5,O=C(NC(=S)N1CCc2ccccc21)c1ccccc1Br,1 (active)
6,Fc1ccc(/C=N/NC(=S)Nc2ccc(Cl)cc2)cc1F,1 (active)
7,CCOc1cc(-c2noc(-c3cccnc3)n2)ccc1OC,0
8,Cc1cc(C)n(-c2ccc(C(=O)OCC(=O)Nc3ccc(Cl)c(S(=O)(=O)N(C)C)c3)cc2)n1,0
9,O=C(NC(=S)Nc1ccccc1)c1cc(-c2ccccc2)nc2ccccc12,0.5
10,CC(C)CNC(=S)NC(=O)c1ccc(Cl)cc1Cl,1 (active)
11,O=C(NC(Nc1nc2ccc([N+](=O)[O-])cc2s1)(C(F)(F)F)C(F)(F)F)c1ccccc1Cl,1 (active)
12,CC(C)(C)C(=O)NC(=S)NNC(=O)c1sc2ccccc2c1Cl,1 (active)
13,O=C(Nc1nc(=O)c2ccccc2s1)c1ccc(F)cc1,1 (active)
14,COc1ccc(S(=O)(=O)NCCC(=O)NC2CCCCCCC2)cc1,0
15,COC(=O)c1[nH]c2ccc(C)cc2c1NC(=O)CCN1CCN(Cc2ccc3c(c2)OCO3)CC1,0
16,Oc1[nH]c2ccccc2c1N=NC(=S)NCC1CCCO1 (stereo unspecified),1 (active)
17,c1ccc(Cc2nnc(-c3ccccc3)o2)cc1,0
18,COc1ccc(NC(=O)CSc2nnc(-c3ccccn3)n2Cc2ccco2)cc1OC,0
19,O=C(NC1CC1)c1ccc(CSCc2cccc(F)c2)o1,0
20,CCCN(CCC)C(=O)CSc1nc2ccccc2c(=O)n1C1CCCC1,-1 (active)
